Reference: ChEMBL document CHEMBL3988442, “University of Dundee, Small-Polar-MMV Screening Library” (2021)
For some assays here: Entries with a potency or affinity are not part of this list.

How the values were obtained:
Design in all cases: scale not given: direction of the effect not stated beside the values
[1] = target: Protein translocase subunit SecA (Escherichia coli (strain K12)) (UniProt P10408); assay: Assay to Identify E. coli SecA ATPase Inhibitors; type: functional; details: 30 µM
[2] = target: T1, Ubiquitin-activating enzyme e1, putative (Leishmania donovani (strain BPK282A1)) (UniProt E9BSI1); assay: Leishmania donovani Ubiquitin Activating Enzyme (LdE1); type: functional; details: 30 µM
T1 sequence (whole entry): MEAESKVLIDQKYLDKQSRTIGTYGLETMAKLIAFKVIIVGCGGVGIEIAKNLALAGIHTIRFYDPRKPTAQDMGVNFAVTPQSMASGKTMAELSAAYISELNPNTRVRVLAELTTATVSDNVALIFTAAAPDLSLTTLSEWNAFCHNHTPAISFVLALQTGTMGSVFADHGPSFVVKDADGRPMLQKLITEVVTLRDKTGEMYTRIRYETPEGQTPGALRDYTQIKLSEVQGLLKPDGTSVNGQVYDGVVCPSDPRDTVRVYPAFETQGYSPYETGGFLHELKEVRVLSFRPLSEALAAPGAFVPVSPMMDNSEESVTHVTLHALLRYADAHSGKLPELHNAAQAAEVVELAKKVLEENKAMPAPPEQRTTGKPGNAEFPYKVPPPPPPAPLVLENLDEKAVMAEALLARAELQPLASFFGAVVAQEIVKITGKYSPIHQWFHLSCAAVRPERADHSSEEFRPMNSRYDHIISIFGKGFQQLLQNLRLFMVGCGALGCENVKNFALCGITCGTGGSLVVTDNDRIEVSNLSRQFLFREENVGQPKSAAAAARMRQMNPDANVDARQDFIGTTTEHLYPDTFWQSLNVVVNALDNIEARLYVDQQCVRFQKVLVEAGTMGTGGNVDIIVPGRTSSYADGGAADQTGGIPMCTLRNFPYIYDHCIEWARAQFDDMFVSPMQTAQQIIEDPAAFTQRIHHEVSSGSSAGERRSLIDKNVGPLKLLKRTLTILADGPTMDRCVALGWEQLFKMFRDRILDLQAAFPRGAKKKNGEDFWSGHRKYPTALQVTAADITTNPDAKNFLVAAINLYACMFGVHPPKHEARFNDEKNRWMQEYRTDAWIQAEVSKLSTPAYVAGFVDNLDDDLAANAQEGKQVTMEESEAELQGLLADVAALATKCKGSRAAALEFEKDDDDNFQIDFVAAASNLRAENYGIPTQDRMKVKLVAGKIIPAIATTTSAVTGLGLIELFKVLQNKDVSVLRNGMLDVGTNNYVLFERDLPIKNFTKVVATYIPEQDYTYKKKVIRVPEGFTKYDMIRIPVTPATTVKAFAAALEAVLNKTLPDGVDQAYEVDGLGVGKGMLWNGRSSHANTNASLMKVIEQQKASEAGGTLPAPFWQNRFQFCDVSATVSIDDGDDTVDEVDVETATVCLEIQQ

[3] = target: T2, Aspartate--tRNA(Asp/Asn) ligase (Mycobacterium tuberculosis (strain ATCC 25618 / H37Rv)) (UniProt P9WFW3); assay: Assay for Asp RNA synthetase-1 from Mycobacterium tuberculosis; type: functional; details: 30 µM; further: in the data most compounds retested in dose-response had high values
T2 sequence (whole entry): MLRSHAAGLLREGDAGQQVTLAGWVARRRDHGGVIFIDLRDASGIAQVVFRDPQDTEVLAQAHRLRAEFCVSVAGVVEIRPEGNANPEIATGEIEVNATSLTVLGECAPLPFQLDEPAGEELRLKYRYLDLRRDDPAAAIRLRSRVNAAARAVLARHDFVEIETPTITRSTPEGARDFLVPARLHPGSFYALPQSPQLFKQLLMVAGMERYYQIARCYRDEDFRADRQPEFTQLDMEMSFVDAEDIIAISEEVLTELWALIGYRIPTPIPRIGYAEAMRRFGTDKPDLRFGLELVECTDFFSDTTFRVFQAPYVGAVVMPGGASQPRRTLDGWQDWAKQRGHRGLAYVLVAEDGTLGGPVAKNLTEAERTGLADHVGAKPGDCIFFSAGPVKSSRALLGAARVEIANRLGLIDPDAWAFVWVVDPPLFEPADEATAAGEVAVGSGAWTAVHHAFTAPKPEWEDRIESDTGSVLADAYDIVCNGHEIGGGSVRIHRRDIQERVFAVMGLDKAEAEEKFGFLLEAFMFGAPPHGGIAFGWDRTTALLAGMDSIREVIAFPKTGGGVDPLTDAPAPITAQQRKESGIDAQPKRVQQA

[4] = target: AMP-activated protein kinase, AMPK (Homo sapiens) (UniProt P54646+O43741+P54619+Q9UGJ0+Q9Y478+Q13131+Q9UGI9); assay: AMP-dependent Kinase enzyme assay. An in vitro enzyme assay that detects ADP turnover that is directly proportional to AMPK activity. This uses naive AMPK that is activated during the assay with MK-8722; type: functional; details: 30 µM
[5] = target: Sialic acid-binding Ig-like lectin 9 (Homo sapiens) (UniProt Q9Y336); assay: Hs-Siglec9 ALPHAscreen SOP 20170721; details: 10 µM
Trypanosoma cruzi = assay: Trypanosoma cruzi phosphomannomutase and mannose-1-phosphate guanylyltransferase assay; type: functional; details: 10 µM
[6] = target: T3, Arginase-2, mitochondrial (Homo sapiens) (UniProt P78540); assay: in vitro enzyme assay to detect the production of urea directly proportional to the activity of Arginase II; type: functional; details: 33.3 µM; further: in the data most compounds retested in dose-response had high values
T3 sequence (whole entry): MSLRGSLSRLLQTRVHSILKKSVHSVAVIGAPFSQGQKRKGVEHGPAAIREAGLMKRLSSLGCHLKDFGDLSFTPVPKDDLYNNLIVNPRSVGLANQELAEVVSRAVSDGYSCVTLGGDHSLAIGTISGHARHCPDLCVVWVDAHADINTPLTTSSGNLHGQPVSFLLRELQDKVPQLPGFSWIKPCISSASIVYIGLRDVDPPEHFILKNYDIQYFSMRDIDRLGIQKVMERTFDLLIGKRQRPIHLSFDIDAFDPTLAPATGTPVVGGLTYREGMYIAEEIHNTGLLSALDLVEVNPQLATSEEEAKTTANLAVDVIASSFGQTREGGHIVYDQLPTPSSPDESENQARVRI

[7] = target: T4, Proteasome subunit beta (Trypanosoma cruzi) (UniProt O96673); assay: Trypanosoma cruzi proteasome chymotrypsin-like activity (TcProtChymo) assay.; further: in the data most compounds retested in dose-response had high values; type: functional; details: 9.37 µM
T4 sequence (whole entry): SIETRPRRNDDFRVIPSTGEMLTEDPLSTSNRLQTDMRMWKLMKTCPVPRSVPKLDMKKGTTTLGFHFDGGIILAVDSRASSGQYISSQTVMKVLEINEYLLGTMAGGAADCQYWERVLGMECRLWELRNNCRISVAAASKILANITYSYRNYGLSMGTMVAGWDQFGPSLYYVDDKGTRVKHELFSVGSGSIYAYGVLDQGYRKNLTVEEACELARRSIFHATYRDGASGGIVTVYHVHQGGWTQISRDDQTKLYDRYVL

Homo sapiens = species on record: Homo sapiens; assay: To identify inhibition of the IFN signalling (Jak-Stat) pathway via expression of an eGFP reporter gene under the control of an IFN-stimulated response element (ISRE) containing MxA promoter.; type: functional; details: 30 µM
[8] = target: Shiga toxin 2 (Escherichia coli O157:H7) (UniProt P09385+P09386); assay: E. coli 0.157:H7 Shiga Toxin SOP - stx2 screening assay; type: functional; details: 30 µM
[9] = target: T5, Tyrosyl-tRNA synthetase, putative (Trypanosoma cruzi (strain CL Brener)) (UniProt Q4DSP6); assay: Trypanosoma cruzi tyrosyl tRNA synthetase (TcYRS) _High Tyrosine SOP; type: functional; details: 30 µM; further: in the data most compounds retested in dose-response had high values
T5 sequence (whole entry): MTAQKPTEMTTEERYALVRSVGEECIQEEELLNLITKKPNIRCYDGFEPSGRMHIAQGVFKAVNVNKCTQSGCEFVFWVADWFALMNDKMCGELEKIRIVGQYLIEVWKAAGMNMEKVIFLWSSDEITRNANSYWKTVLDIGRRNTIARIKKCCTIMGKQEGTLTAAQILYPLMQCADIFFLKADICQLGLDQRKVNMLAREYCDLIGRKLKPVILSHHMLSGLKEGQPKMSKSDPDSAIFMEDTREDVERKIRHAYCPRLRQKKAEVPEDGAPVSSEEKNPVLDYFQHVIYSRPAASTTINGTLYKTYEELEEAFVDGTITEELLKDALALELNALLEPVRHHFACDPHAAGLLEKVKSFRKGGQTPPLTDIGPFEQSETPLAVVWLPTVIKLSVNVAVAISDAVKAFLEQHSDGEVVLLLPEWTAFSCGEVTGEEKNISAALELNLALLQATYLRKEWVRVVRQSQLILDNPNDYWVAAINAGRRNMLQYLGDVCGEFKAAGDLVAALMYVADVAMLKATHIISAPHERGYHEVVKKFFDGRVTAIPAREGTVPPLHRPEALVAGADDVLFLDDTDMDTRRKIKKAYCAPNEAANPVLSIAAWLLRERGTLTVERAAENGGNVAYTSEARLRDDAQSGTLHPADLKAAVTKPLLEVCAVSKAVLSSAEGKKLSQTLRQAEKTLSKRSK

[10] = target: T5, Tyrosyl-tRNA synthetase, putative (Trypanosoma cruzi (strain CL Brener)); assay: Trypanosoma cruzi tyrosyl tRNA synthetase (TcYRS) SOP; type: functional; details: 30 µM
[11] = target: Chromo domain-containing protein 1 (Saccharomyces cerevisiae (strain ATCC 204508 / S288c) (Baker's yeast)) (UniProt P32657); assay: ScCHD-1 Enzyme Inhibition Assay; type: functional; details: 30 µM; further: in the data most compounds retested in dose-response had high values
Sequence of Chromo domain-containing protein 1 (Saccharomyces cerevisiae (strain ATCC 204508 / S288c) (Baker's yeast)) (P32657 whole entry, the tested form may be a part): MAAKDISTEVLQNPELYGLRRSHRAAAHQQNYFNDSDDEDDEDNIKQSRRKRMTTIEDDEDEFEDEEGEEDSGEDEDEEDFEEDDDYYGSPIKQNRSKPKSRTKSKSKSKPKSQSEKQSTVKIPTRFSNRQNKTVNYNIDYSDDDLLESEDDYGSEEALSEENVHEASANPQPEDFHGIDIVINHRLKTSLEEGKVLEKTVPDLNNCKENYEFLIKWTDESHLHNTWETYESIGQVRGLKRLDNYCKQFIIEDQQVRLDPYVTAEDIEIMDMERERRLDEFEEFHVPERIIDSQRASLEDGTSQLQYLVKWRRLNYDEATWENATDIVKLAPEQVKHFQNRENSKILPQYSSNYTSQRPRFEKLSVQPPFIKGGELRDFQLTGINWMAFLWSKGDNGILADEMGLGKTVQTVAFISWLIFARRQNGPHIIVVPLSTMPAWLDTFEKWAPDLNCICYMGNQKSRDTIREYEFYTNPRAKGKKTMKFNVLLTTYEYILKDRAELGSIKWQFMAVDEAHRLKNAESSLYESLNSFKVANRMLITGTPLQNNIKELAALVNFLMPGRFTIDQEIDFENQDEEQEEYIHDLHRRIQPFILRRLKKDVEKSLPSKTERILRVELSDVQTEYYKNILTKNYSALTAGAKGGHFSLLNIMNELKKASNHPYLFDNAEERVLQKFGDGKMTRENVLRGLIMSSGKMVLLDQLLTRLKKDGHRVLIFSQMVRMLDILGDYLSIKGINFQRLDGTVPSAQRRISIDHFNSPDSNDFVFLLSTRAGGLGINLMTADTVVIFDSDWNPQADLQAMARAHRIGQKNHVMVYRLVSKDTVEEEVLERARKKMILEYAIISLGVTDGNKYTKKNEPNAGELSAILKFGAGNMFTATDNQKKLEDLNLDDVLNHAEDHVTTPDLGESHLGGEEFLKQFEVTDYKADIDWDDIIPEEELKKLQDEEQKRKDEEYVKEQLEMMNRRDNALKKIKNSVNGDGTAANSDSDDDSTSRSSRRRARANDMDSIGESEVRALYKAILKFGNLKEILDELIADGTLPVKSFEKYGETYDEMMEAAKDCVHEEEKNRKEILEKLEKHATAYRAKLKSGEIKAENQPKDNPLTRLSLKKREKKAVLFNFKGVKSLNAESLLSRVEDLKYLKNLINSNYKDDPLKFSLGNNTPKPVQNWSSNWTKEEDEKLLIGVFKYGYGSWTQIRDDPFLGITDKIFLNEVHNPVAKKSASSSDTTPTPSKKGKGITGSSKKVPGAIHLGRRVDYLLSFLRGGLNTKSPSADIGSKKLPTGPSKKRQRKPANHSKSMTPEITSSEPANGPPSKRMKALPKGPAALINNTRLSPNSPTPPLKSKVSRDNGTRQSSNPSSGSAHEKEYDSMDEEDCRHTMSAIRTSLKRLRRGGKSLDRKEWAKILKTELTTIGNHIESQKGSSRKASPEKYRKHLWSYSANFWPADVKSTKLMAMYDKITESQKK

Sequence of Protein translocase subunit SecA (Escherichia coli (strain K12)) (P10408 whole entry): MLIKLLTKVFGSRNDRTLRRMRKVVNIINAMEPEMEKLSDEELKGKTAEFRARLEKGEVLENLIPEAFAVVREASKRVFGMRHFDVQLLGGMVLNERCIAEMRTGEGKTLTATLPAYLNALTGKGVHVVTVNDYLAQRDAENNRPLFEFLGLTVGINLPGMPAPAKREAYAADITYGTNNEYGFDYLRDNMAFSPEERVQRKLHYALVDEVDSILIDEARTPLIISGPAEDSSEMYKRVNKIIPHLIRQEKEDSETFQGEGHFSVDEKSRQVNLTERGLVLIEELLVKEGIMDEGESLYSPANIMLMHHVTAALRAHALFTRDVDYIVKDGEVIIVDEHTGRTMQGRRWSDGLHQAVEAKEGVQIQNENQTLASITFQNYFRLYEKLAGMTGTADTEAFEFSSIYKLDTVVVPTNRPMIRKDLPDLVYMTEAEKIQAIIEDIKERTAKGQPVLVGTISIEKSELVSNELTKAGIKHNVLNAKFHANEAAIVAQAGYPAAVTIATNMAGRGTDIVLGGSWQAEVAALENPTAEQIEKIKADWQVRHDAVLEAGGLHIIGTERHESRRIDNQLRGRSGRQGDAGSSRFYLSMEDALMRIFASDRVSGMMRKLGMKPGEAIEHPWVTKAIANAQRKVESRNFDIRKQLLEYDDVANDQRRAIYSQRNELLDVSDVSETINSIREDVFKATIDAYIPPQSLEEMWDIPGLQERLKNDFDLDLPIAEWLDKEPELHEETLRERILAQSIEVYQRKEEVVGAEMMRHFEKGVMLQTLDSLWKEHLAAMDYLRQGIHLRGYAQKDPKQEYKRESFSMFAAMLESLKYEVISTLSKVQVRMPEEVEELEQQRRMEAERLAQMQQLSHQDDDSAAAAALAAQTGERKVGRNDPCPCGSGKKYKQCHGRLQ
Sequence of Sialic acid-binding Ig-like lectin 9 (Homo sapiens) (Q9Y336 whole entry): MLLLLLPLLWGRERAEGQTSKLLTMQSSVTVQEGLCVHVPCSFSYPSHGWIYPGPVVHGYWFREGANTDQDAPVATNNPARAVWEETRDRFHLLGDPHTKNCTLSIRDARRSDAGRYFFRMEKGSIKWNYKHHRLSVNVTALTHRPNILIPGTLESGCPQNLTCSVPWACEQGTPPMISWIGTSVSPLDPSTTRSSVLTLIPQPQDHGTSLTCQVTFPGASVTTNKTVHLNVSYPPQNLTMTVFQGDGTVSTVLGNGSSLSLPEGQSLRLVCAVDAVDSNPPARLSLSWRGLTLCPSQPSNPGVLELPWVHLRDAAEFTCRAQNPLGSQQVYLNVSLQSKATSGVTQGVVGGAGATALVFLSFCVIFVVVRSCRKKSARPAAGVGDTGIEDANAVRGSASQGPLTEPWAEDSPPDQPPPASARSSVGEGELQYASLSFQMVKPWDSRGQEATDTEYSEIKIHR

SMILES	Percent Effect [1] [%]	Percent Effect [2] [%]	Percent Effect [3] [%]	Percent Effect [4] [%]	Percent Effect [5] [%]	Percent Effect (Trypanosoma cruzi) [%]	Percent Effect [6] [%]	Percent Effect [7] [%]	Percent Effect (Homo sapiens) [%]	Percent Effect [8] [%]	Percent Effect [9] [%]	Percent Effect [10] [%]	Percent Effect [11] [%]
CC(C)c1nc(N2CCN3CCCC3C2)c2cnn(C)c2n1 (stereo not given)	-0.588	8.22	4.74	-0.789	7.41	1.98	-6.79	8.82	-37.1	-16.2	8.33	16.1	-6.37
O=C1[C@H]2CN(Cc3ccoc3)C[C@H]2CN1Cc1ccncc1	-3.37	7.79	3.69	2.81	28.9	-4.23	4.14	7.32	-1.81	-39.9	3.23	8.64	10.5
CC(C)CN1CCC2(CC1)C(=O)Nc1ccc(C(=O)N(C)C)cc12	-4.79	5.41	-0.578	-2.95	-1.19	-3.81	0.248	8.67	7.43	5.38	4.3	8.64	-2.28
c1ccc(O[C@H]2CC[C@H]3[C@H]2OCCN3Cc2nccs2)nc1	-1.17	-5.2	5.47	-3.9	10.1	7.57	-41.4	13.6	21	-14.7	3.23	8.64	-5.68
O=C(CN1CCN(C(=O)Cc2ccc3c(c2)OCCO3)CC1)NC1CC1	-0.996	18.2	3.1	0.741	0.674	2.06	-2.13	11.8	-0.0292	-19.4	6.8	12.2	-6.48
